Article PMC5540273 (PLoS ONE, 2017)
Read-outs that look alike come from different tables or passages of the source.

Key:
CDK4-cyclinD3 = details: n = 1
CDK4 = details: n = 1
CDK5 = details: concentration: 1 μM, replicates: in singlicate; n = 1
CDK7 = details: concentration: 1 μM, replicates: in singlicate; n = 1
CDK8 = details: concentration: 1 μM, replicates: in singlicate; n = 1
CDK9 = details: concentration: 1 μM, replicates: in singlicate; n = 1
CDKL1 = details: concentration: 1 μM, replicates: in singlicate; n = 1
CDKL2 = details: concentration: 1 μM, replicates: in singlicate; n = 1
CDKL3 = details: concentration: 1 μM, replicates: in singlicate; n = 1
CDKL5 = details: concentration: 1 μM, replicates: in singlicate; n = 1
CHEK1 = details: concentration: 1 μM, replicates: in singlicate; n = 1
CHEK2 = details: concentration: 1 μM, replicates: in singlicate; n = 1
CIT = details: concentration: 1 μM, replicates: in singlicate; n = 1
CLK1 = details: concentration: 1 μM, replicates: in singlicate; n = 1
CLK2 = details: concentration: 1 μM, replicates: in singlicate; n = 1
CLK3 = details: concentration: 1 μM, replicates: in singlicate; n = 1
CLK4 = details: concentration: 1 μM, replicates: in singlicate; n = 1
CSF1R-autoinhibited = details: concentration: 1 μM, replicates: in singlicate; n = 1
CSF1R = details: concentration: 1 μM, replicates: in singlicate; n = 1
CSK = details: concentration: 1 μM, replicates: in singlicate; n = 1
[1] = concentration: 1 μM, replicates: in singlicate
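Also: KINOMEscan kinase panel screen.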

SMILES: COc1cc(Nc2nccc(N3CCC(NC(=O)c4cccc(NC(C)=O)c4)C3)n2)cc(OC)c1OC (centres unmarked) [GSK1379754]
- %Inh (CDK4-cyclinD3; [1]): 0%
- %Inh (CDK4; [1]): 12%
- %Inh (CDK5): 0%
- %Inh (CDK7): 9%
- %Inh (CDK8): 33%
- %Inh (CDK9): 0%
- %Inh (CDKL1): 0%
- %Inh (CDKL2): 22%
- %Inh (CDKL3): 0%
- %Inh (CDKL5): 4%
- %Inh (CHEK1): 0%
- %Inh (CHEK2): 19%
- %Inh (CIT): 23%
- %Inh (CLK1): 10%
- %Inh (CLK2): 3%
- %Inh (CLK3): 0%
- %Inh (CLK4): 13%
- %Inh (CSF1R-autoinhibited): 0%
- %Inh (CSF1R): 38%
- %Inh (CSK): 0%

SMILES: O=c1cc(N2CCOCC2)nc2n(Cc3cccc(Cl)c3Cl)c(C3CC3)nn12 [GSK2358994]
- %Inh (CDK4-cyclinD3; 1 µM): 0%
- %Inh (CDK4; 1 µM): 0%
- %Inh (CDK5): 7%
- %Inh (CDK7): 5%
- %Inh (CDK8): 0%
- %Inh (CDK9): 0%
- %Inh (CDKL1): 20%
- %Inh (CDKL2): 0%
- %Inh (CDKL3): 0%
- %Inh (CDKL5): 0%
- %Inh (CHEK1): 15%
- %Inh (CHEK2): 0%
- %Inh (CIT): 0%
- %Inh (CLK1): 27%
- %Inh (CLK2): 25%
- %Inh (CLK3): 14%
- %Inh (CLK4): 0%
- %Inh (CSF1R-autoinhibited): 0%
- %Inh (CSF1R): 0%
- %Inh (CSK): 8%

SMILES: Nc1nccc(-c2c(-c3ccc(F)cc3)ncn2C2CCN(CC(F)(F)F)CC2)n1 [SB-236560]
- %Inh (CDK4-cyclinD3; [1]): 97.9%
- %Inh (CDK4; [1]): 52%
- %Inh (CDK5): 0%
- %Inh (CDK7): 10%
- %Inh (CDK8): 70%
- %Inh (CDK9): 0%
- %Inh (CDKL1): 18%
- %Inh (CDKL2): 11%
- %Inh (CDKL3): 0%
- %Inh (CDKL5): 0%
- %Inh (CHEK1): 0%
- %Inh (CHEK2): 38%
- %Inh (CIT): 66%
- %Inh (CLK1): 0%
- %Inh (CLK2): 6%
- %Inh (CLK3): 17%
- %Inh (CLK4): 0%
- %Inh (CSF1R-autoinhibited): 68%
- %Inh (CSF1R): 0%
- %Inh (CSK): 0%

SMILES: Cn1cc(-c2ccc3c(c2)CCN3C(=O)Cc2ccccc2Cl)c2c(N)ncnc21 [GSK2608885]
- %Inh (CDK4-cyclinD3; [1]): 0%
- %Inh (CDK4; [1]): 22%
- %Inh (CDK5): 0%
- %Inh (CDK7): 1%
- %Inh (CDK8): 7%
- %Inh (CDK9): 0%
- %Inh (CDKL1): 0%
- %Inh (CDKL2): 17%
- %Inh (CDKL3): 0%
- %Inh (CDKL5): 10%
- %Inh (CHEK1): 35%
- %Inh (CHEK2): 4%
- %Inh (CIT): 65%
- %Inh (CLK1): 25%
- %Inh (CLK2): 0%
- %Inh (CLK3): 1%
- %Inh (CLK4): 0%
- %Inh (CSF1R-autoinhibited): 0%
- %Inh (CSF1R): 99.8%
- %Inh (CSK): 97.6%

SMILES: Cn1ccc2ncnc(Oc3ccc(NC(=O)Nc4ccncc4)c(Cl)c3)c21
- %Inh (CDK4-cyclinD3; [1]): 0%
- %Inh (CDK4; [1]): 0%
- %Inh (CDK5): 0%
- %Inh (CDK7): 0%
- %Inh (CDK8): 0%
- %Inh (CDK9): 0%
- %Inh (CDKL1): 0%
- %Inh (CDKL2): 0%
- %Inh (CDKL3): 0%
- %Inh (CDKL5): 49%
- %Inh (CHEK1): 0%
- %Inh (CHEK2): 20%
- %Inh (CIT): 18%
- %Inh (CLK1): 0%
- %Inh (CLK2): 0%
- %Inh (CLK3): 0%
- %Inh (CLK4): 21%
- %Inh (CSF1R-autoinhibited): 0%
- %Inh (CSF1R): 0%
- %Inh (CSK): 0%

SMILES: O=C1NC(=O)C(N2CCc3ccccc32)=C1c1cccc(Cl)c1 [SB-408010]
- %Inh (CDK4-cyclinD3; [1]): 0%
- %Inh (CDK4; [1]): 0%
- %Inh (CDK5): 7%
- %Inh (CDK7): 9%
- %Inh (CDK8): 0%
- %Inh (CDK9): 0%
- %Inh (CDKL1): 0%
- %Inh (CDKL2): 11%
- %Inh (CDKL3): 0%
- %Inh (CDKL5): 0%
- %Inh (CHEK1): 0%
- %Inh (CHEK2): 7%
- %Inh (CIT): 0%
- %Inh (CLK1): 0%
- %Inh (CLK2): 0%
- %Inh (CLK3): 0%
- %Inh (CLK4): 21%
- %Inh (CSF1R-autoinhibited): 16%
- %Inh (CSF1R): 0%
- %Inh (CSK): 11%

SMILES: Cl.Oc1cccc(Nc2ccnc3cc(-c4ccncc4)ccc23)c1 [GW494601]
- %Inh (CDK4-cyclinD3; [1]): 0%
- %Inh (CDK4; [1]): 37%
- %Inh (CDK5): 0%
- %Inh (CDK7): 10%
- %Inh (CDK8): 36%
- %Inh (CDK9): 4%
- %Inh (CDKL1): 2%
- %Inh (CDKL2): 2%
- %Inh (CDKL3): 0%
- %Inh (CDKL5): 0%
- %Inh (CHEK1): 0%
- %Inh (CHEK2): 42%
- %Inh (CIT): 68%
- %Inh (CLK1): 9%
- %Inh (CLK2): 0%
- %Inh (CLK3): 0%
- %Inh (CLK4): 33%
- %Inh (CSF1R-autoinhibited): 41%
- %Inh (CSF1R): 91.9%
- %Inh (CSK): 65%

SMILES: COC(=O)Nc1nc2cc(Oc3ccc(NC(=O)Nc4cc(F)ccc4F)cc3)ccc2[nH]1.Cl [GW701424]
- %Inh (CDK4-cyclinD3; [1]): 5%
- %Inh (CDK4; [1]): 0%
- %Inh (CDK5): 0%
- %Inh (CDK7): 37%
- %Inh (CDK8): 42%
- %Inh (CDK9): 0%
- %Inh (CDKL1): 0%
- %Inh (CDKL2): 36%
- %Inh (CDKL3): 0%
- %Inh (CDKL5): 0%
- %Inh (CHEK1): 0%
- %Inh (CHEK2): 21%
- %Inh (CIT): 99%
- %Inh (CLK1): 29%
- %Inh (CLK2): 0%
- %Inh (CLK3): 14%
- %Inh (CLK4): 40%
- %Inh (CSF1R-autoinhibited): 50%
- %Inh (CSF1R): 99.7%
- %Inh (CSK): 0%

SMILES: NS(=O)(=O)c1cccc(-c2ccc3nccc(-c4cccc(S(N)(=O)=O)c4)c3c2)c1 [GW867253]
- %Inh (CDK4-cyclinD3; [1]): 0%
- %Inh (CDK4; [1]): 19%
- %Inh (CDK5): 0%
- %Inh (CDK7): 4%
- %Inh (CDK8): 36%
- %Inh (CDK9): 0%
- %Inh (CDKL1): 27%
- %Inh (CDKL2): 16%
- %Inh (CDKL3): 20%
- %Inh (CDKL5): 5%
- %Inh (CHEK1): 0%
- %Inh (CHEK2): 0%
- %Inh (CIT): 0%
- %Inh (CLK1): 0%
- %Inh (CLK2): 25%
- %Inh (CLK3): 0%
- %Inh (CLK4): 1%
- %Inh (CSF1R-autoinhibited): 0%
- %Inh (CSF1R): 0%
- %Inh (CSK): 0%

SMILES: O=C1Cc2cc(Nc3nc(NCc4cccc(S(=O)(=O)C(F)(F)F)c4)ncc3C(F)(F)F)ccc2N1
- %Inh (CDK4-cyclinD3; [1]): 0%
- %Inh (CDK4; [1]): 27%
- %Inh (CDK5): 14%
- %Inh (CDK7): 4%
- %Inh (CDK8): 3%
- %Inh (CDK9): 10%
- %Inh (CDKL1): 21%
- %Inh (CDKL2): 4%
- %Inh (CDKL3): 3%
- %Inh (CDKL5): 18%
- %Inh (CHEK1): 0%
- %Inh (CHEK2): 0%
- %Inh (CIT): 0%
- %Inh (CLK1): 0%
- %Inh (CLK2): 0%
- %Inh (CLK3): 0%
- %Inh (CLK4): 0%
- %Inh (CSF1R-autoinhibited): 0%
- %Inh (CSF1R): 9%
- %Inh (CSK): 3%
